# Source: PubChem BioAssay AID588352 (The Scripps Research Institute Molecular Screening Center, 2011)
# The campaign covered roughly 360,000 compounds. About 620 (0.17%) were called active. The sample as a whole holds a higher share of actives than the screen did. Values without a mark were called inactive.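 How the source made its calls: active means inhibition above a per-campaign cutoff, the mean of all compounds plus 3 SD (cut at about 60% in these data); inactive means the rest.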
# Molecular target: Nuclear receptor coactivator 3 (Homo sapiens) (UniProt Q9Y6Q9)
# Sequence (Q9Y6Q9 whole entry, looked up, the tested form may be a part): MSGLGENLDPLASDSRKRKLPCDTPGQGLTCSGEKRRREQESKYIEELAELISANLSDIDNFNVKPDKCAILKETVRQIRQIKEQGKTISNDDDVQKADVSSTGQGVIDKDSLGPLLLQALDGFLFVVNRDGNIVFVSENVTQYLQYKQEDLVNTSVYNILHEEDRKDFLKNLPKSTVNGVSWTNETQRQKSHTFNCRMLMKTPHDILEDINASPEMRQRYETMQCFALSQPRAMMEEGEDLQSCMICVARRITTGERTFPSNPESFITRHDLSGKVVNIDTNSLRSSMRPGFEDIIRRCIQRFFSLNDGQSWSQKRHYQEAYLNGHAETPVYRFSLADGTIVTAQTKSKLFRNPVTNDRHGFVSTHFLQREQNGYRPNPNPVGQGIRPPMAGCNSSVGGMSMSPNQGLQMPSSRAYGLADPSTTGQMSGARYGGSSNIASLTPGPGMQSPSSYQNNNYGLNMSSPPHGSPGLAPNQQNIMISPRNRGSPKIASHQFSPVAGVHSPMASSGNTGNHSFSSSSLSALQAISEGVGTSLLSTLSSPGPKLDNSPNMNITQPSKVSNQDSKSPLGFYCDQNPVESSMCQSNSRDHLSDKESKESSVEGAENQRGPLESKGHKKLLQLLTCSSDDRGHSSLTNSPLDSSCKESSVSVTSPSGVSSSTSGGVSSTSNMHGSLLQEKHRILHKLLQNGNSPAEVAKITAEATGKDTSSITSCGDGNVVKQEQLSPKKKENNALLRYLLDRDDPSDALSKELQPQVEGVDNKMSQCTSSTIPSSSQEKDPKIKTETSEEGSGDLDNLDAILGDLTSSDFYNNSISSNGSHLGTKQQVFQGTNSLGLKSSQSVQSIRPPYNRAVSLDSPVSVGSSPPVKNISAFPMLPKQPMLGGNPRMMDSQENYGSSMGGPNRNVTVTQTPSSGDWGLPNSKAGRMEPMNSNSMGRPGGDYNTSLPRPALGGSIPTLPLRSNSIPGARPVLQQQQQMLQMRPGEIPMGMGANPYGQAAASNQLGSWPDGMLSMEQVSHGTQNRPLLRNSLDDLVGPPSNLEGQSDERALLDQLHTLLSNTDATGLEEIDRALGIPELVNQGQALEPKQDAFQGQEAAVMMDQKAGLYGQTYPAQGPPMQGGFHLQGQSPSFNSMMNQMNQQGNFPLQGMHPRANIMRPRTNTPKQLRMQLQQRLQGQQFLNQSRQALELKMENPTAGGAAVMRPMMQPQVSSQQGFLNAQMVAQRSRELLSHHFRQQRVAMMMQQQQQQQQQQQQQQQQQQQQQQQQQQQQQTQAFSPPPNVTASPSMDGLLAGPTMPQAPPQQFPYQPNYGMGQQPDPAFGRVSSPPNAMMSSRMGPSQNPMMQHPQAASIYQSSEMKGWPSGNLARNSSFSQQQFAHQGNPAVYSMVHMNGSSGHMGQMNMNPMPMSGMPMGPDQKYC
# Assay: SRC3 coactivator transcriptional activity inhibitors, primary screen, cell-based, luminescence (AID 588352);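 further: 0% = DMSO-treated cells and 100% = gossypol-treated cells at 36 µM; higher means less SRC3-driven luciferase light from the GAL4 reporter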
# Conditions: HEK293 GAL4-SRC3 luciferase reporter, at 3.6 µM, stronger effect = higher value
row,Compound,inhibition
1,CCC(C)(O)C(=O)OC1C(=O)OC2CC3C(C)=CC(=O)C(O)C3(C)C3C4(O)OCC23C1C(C)C4O (stereo not given),93.7% (active)
2,Cn1c(O)c(C=Nc2ccc3c(c2)CCC3)c(=O)n(C)c1=O,-9.05%
3,O=C(Cn1c(=O)n(CC2CS2)c2ccccc21)N1CCCCC1 (stereo not given),-25.5%
4,CC(c1ccccc1)(c1ccccc1)c1ccncc1,16.2%
5,COC(=O)[C@@H]1C(OC(=O)c2ccccc2)CC2CCC1N2C (stereo not given in full),14.1%
6,CCCCCCCCCCCCn1ccc(=N)cc1,76.9% (active)
7,Cc1cccc(OP(=O)(Oc2cccc(C)c2)OC(c2ccccc2)C(F)(F)F)c1 (stereo not given),-1.86%
8,COc1cccc(OC)c1C(=O)NC(=S)N1C[C@H]2C[C@H](C1)c1cccc(=O)n1C2,19.2%
9,CC(=O)OC1C2(CC3N4C(=O)C5(CO)SSC4(CC31O)C(=O)N5C)OC(C)C(C)(C)C2=O (stereo not given),67.7% (active)
10,CC12CCC(O)CC1CCC1C2CCC2(C)C(C(=O)CC(O)C(F)(F)F)CCC12 (stereo not given),15.9%
11,C=CC12CN(C)[C@@H]3C4CO[C@H](C[C@H]41)[C@]1(C(=O)Nc4ccccc41)[C@@H]32 (stereo not given in full),4.33%
12,CC1CCCN1CCC(C(N)=O)(c1ccccc1)c1ccccc1 (stereo not given),-21.2%
13,COc1ccccc1CN1CCN(C(=O)Cc2ccccc2)CC1,2.02%
14,CCOC(=O)C1CN(C)CCC1=O (stereo not given),21.1%
15,NC(=O)Cn1cc(C(=O)c2ccccc2F)c2ccccc21,10.3%
16,OC(Cn1c2ccccc2c2ccccc21)C[n+]1ccccc1 (stereo not given),-8.77%
17,COP(=O)(OC)C(NC(=O)c1ccc(C)cc1)C(Cl)(Cl)Cl (stereo not given),-4%
18,c1ccc2sc(N3CCNCC3)nc2c1,-3.09%
19,C[N+]1(C)CCOC(O)(c2ccc(-c3ccc(C4(O)C[N+](C)(C)CCO4)cc3)cc2)C1 (stereo not given),20.3%
20,COc1ccc2[nH]c3c(c2c1)CCN[C@H]3C,7.99%
21,C[C@]12CC[C@H](O)C[C@H]1CC[C@@H]1C2CC[C@]2(C)[C@@H](C3=CC(=O)OC3)[C@@H](O)C[C@]12O (stereo not given in full),63.5% (active)
22,CN(C)CCN(CC1CCCN(Cc2ccccc2F)C1)C(=O)Cc1ccc(F)c(F)c1 (stereo not given),3.08%
23,CNC(=S)N/N=C1\C2CN3CCN(C2)CC1(c1ccccc1)C3,8.65%
24,COC(=O)C1=C(c2ccc(-c3ccccc3)c(F)c2)C[C@@H]2CC[C@H]1N2C(=O)NCc1ccc(F)cc1,9.01%
25,Fc1cccc(F)c1CN1CCN(Cc2c(F)cccc2F)CC1,28.2%
26,Cn1c(C(=O)N2CCC(C(=O)N3CCC4(CC3)OCCO4)CC2)cc2sccc21,6.98%
27,Cc1ccc(P(=S)(c2ccc(C)o2)N2CCOCC2)o1,6.64%
28,CCOc1ccc(-c2cc(C)[n+](CCN(CC)CC)c(-c3ccc(OCC)cc3)c2)cc1,78% (active)
29,COC1C(O)C(C)OC(OC2CCC3(C=O)C(CCC4C3CCC3(C)C(C5=CC(=O)OC5)CCC43O)C2)C1O (stereo not given),90.5% (active)
30,CN(C)P(=S)(Nc1ccccc1)C(Cl)(Cl)Cl (stereo not given),6.36%
